{"source": "PubChem BioAssay (NCI)", "test": "NCI Yeast Anticancer Drug Screen. Data for the rad14 strain (AID 159);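 note: 0% = growth of vehicle-treated control cultures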", "details": "S. cerevisiae rad14 strain growth inhibition, active compounds read high", "procedure": "Growth inhibition of yeast strains with defined genetic alterations is measured as a screen for potential anti-cancer activity. Selected strains with alterations in DNA damage repair or cell cycle control were exposed to compounds and growth inhibition was measured relative to vehicle treated controls. The strain used in this assay is rad14", "note": "The panel holds about 79,000 compounds, 15% with a hit somewhere; the sample as a whole holds those more often. Active and inactive are the calls of the source. Cut-off read from the data, not from the text of the source: active = growth inhibition above about 70%; inactive = the rest.", "data": [{"molecule": "Cc1ccc2nc(N/N=C/c3ccc(C)s3)cc(C)c2c1", "values": [{"measurement": "growth inhibition", "setting": "at 1.2 µM", "value": "-32% (inactive)"}, {"measurement": "growth inhibition", "setting": "at 3.7 µM", "value": "-18% (inactive)"}, {"measurement": "growth inhibition", "setting": "at 11.0 µM", "value": "0% (inactive)"}, {"measurement": "growth inhibition", "setting": "at 33.0 µM", "value": "99% (active)"}, {"measurement": "growth inhibition", "setting": "at 100.0 µM", "value": "98% (active)"}]}, {"molecule": "c1ccc(N/N=C2\\CC(c3ccccc3)Oc3ccccc32)cc1", "note": "(stereo not given)", "values": [{"measurement": "growth inhibition", "setting": "at 1.2 µM", "value": "0% (inactive)"}, {"measurement": "growth inhibition", "setting": "at 3.7 µM", "value": "4% (inactive)"}, {"measurement": "growth inhibition", "setting": "at 11.0 µM", "value": "10% (inactive)"}, {"measurement": "growth inhibition", "setting": "at 33.0 µM", "value": "52% (inactive)"}, {"measurement": "growth inhibition", "setting": "at 100.0 µM", "value": "72% (active)"}]}, {"molecule": "Cn1c(COc2ccc(/C=N/NC(=O)CCC(=O)N/N=C/c3ccc(OCc4c[n+]5ccccc5n4C)cc3)cc2)c[n+]2ccccc12", "values": [{"measurement": "growth inhibition", "setting": "at 1.2 µM", "value": "0% (inactive)"}, {"measurement": "growth inhibition", "setting": "at 3.7 µM", "value": "-1% (inactive)"}, {"measurement": "growth inhibition", "setting": "at 11.0 µM", "value": "0% (inactive)"}, {"measurement": "growth inhibition", "setting": "at 33.0 µM", "value": "7% (inactive)"}, {"measurement": "growth inhibition", "setting": "at 100.0 µM", "value": "97% (active)"}]}, {"molecule": "O=S(=O)(Oc1c(Cl)cc(Cl)cc1Cl)c1ccccc1", "values": [{"measurement": "growth inhibition", "setting": "at 1.2 µM", "value": "0% (inactive)"}, {"measurement": "growth inhibition", "setting": "at 3.7 µM", "value": "0% (inactive)"}, {"measurement": "growth inhibition", "setting": "at 11.0 µM", "value": "8% (inactive)"}, {"measurement": "growth inhibition", "setting": "at 33.0 µM", "value": "11% (inactive)"}, {"measurement": "growth inhibition", "setting": "at 100.0 µM", "value": "12% (inactive)"}]}, {"molecule": "CN(C)N=Nc1ccc(NC=O)cc1", "values": [{"measurement": "growth inhibition", "setting": "at 1.2 µM", "value": "6% (inactive)"}, {"measurement": "growth inhibition", "setting": "at 3.7 µM", "value": "3% (inactive)"}, {"measurement": "growth inhibition", "setting": "at 11.0 µM", "value": "9% (inactive)"}, {"measurement": "growth inhibition", "setting": "at 33.0 µM", "value": "77% (active)"}, {"measurement": "growth inhibition", "setting": "at 100.0 µM", "value": "98% (active)"}]}, {"molecule": "N=c1oc2ccccc2cc1-c1nc2ccccc2[nH]1", "values": [{"measurement": "growth inhibition", "setting": "at 1.2 µM", "value": "5% (inactive)"}, {"measurement": "growth inhibition", "setting": "at 3.7 µM", "value": "11% (inactive)"}, {"measurement": "growth inhibition", "setting": "at 11.0 µM", "value": "25% (inactive)"}, {"measurement": "growth inhibition", "setting": "at 33.0 µM", "value": "39% (inactive)"}, {"measurement": "growth inhibition", "setting": "at 100.0 µM", "value": "88% (active)"}]}, {"molecule": "CC(=O)CC[N+](C)(C)C", "values": [{"measurement": "growth inhibition", "setting": "at 1.2 µM", "value": "5% (inactive)"}, {"measurement": "growth inhibition", "setting": "at 3.7 µM", "value": "6% (inactive)"}, {"measurement": "growth inhibition", "setting": "at 11.0 µM", "value": "-5% (inactive)"}, {"measurement": "growth inhibition", "setting": "at 33.0 µM", "value": "0% (inactive)"}, {"measurement": "growth inhibition", "setting": "at 100.0 µM", "value": "-2% (inactive)"}]}, {"molecule": "CC[C@@]1(OC(=O)CN(C)C)C(=O)OCc2c1cc1n(c2=O)Cc2cc3ccccc3nc2-1", "values": [{"measurement": "growth inhibition", "setting": "at 1.2 µM", "value": "2% (inactive)"}, {"measurement": "growth inhibition", "setting": "at 3.7 µM", "value": "8% (inactive)"}, {"measurement": "growth inhibition", "setting": "at 11.0 µM", "value": "44% (inactive)"}, {"measurement": "growth inhibition", "setting": "at 33.0 µM", "value": "87% (active)"}, {"measurement": "growth inhibition", "setting": "at 100.0 µM", "value": "95% (active)"}]}]}
